Assay results reported in PubChem BioAssay AID1053119 (Broad Institute, 2014).
Measured potencies and affinities stand elsewhere. Results filed as inconclusive are left out. Values without a mark were called inactive.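 How the source made its calls: active means signal loss from cell killing with fitted potency at or below twice the top valid dose; inconclusive means flat drop of 30 to 70%, or unreliable curve fit; inactive means opposite direction, flat within 30%, or weaker potency.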

Assay: A549 cell cytotoxicity, dose response, cytotoxicity control, cherry-picks, 26 µM top dose (AID 1053119);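 further: 0% = neutral control wells and -100% = 10 µM mitoxantrone wells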
Details: A549 viability, CellTiter-Glo ATP luminescence, 72 h; series mostly up to 26 µM; activity change, negative = cytotoxicity: at the top concentration

Row | Compound | activity change, negative = cytotoxicity
1 | O=C(Nc1ccccc1F)N1C[C@@H]2[C@H](c3ccccc31)[C@H](CO)N2C(=O)C1CCOCC1 | 8.24% [at 23.5 µM]
2 | O=C(NCCS(=O)(=O)N1CCN(c2ccc(F)cc2)CC1)c1ccc(Br)o1 | -7.54%
3 | O=C(CC1Nc2ccccc2NC1=O)Nc1ccc2c(c1)OCO2 (configuration not stated) | -10.1%
4 | Cc1oc2ccc(O)cc2c1C(=O)c1ccc(Br)cc1 | -18.2%
5 | C[C@@H]1CN([C@H](C)CO)C(=O)c2cc(-c3ccccc3)cnc2O[C@H]1CN(C)C(=O)c1cccc(F)c1 | -3.54%
6 | CSc1ccccc1C(=O)C1CCCN(C(=O)CCc2cccnc2)C1 (configuration not stated) | -5.79%
7 | C[C@H](CO)N1C[C@H](C)[C@H](CN(C)C)Oc2cc(C#C[C@@H](C)O)ccc2S1(=O)=O | 14.3%
8 | COc1cccc(-c2ccc3c(c2)[C@@H]2[C@@H](CCN2S(=O)(=O)c2cccc(OC)c2)[C@@H](CO)N3)c1 | -1.38%
9 | C[C@@H]1CN([C@H](C)CO)C(=O)c2cc(NC(=O)C3CCCCC3)ccc2O[C@@H]1CN(C)Cc1ccc(-c2ccccc2)cc1 | -12.1%
10 | COc1ccc(CCNC(=O)C2CCN(Cc3nc(-c4ccccc4F)oc3C)CC2)cc1OC | 13.1%
11 | CCOC(=O)c1cnc(SCc2nc(N)nc(Nc3ccc(OC)cc3)n2)nc1N | -4.98%
12 | CO[C@@H]1CN(C)C(=O)c2cc(NC(=O)Nc3ccc(Cl)c(Cl)c3)ccc2OC[C@H](C)NC[C@H]1C | 2.06%
13 | O=S(=O)(c1ccccc1F)N1CC[C@H]2[C@H](CO)Nc3ccc(-c4cccc(F)c4)cc3[C@H]21 | -4.39% [at 23.5 µM]
14 | C[C@@H]1CN([C@@H](C)CO)C(=O)c2cc(-c3ccncc3)cnc2O[C@@H]1CN(C)C(=O)Cc1cccnc1 | 3.71%
15 | C[C@H](O)C#Cc1ccc2c(c1)O[C@H](CN(C)C)[C@H](C)CN([C@@H](C)CO)S2(=O)=O | 1.47%
16 | COc1cccc(CN2CCN(C(=O)c3ccc(-c4ccccc4)cc3)CC2)c1OC | 4.35%
17 | Cc1ccc([N+](=O)[O-])cc1NC(=O)CN(C(=O)c1ccccc1Cl)C1CCCCC1 | -14%
18 | O=C(Nc1ccccc1F)N1C[C@H]2[C@@H](c3ccccc31)[C@@H](CO)N2C(=O)C1CC1 | -9.56%
19 | C=CCC[C@H](Cc1ccc(F)cc1)C(=O)OC[C@H](Cc1c[nH]c2ccccc12)NC(=O)[C@@H](CC=C)CC(=O)N[C@@H](CO)Cc1ccccc1 | -14.9%

Row | Compound | activity change, negative = cytotoxicity
20 | COc1ccc(-c2csc(CCn3nc(C)cc3C)n2)cc1OC | -10.7%
21 | N#Cc1ccc(-c2ccc3c(c2)[C@@H]2[C@@H](CCN2S(=O)(=O)c2cccc(F)c2)[C@@H](CO)N3)cc1 | -2.88% [at 23.5 µM]
22 | Cc1ccc(Nc2nnc(SCc3ccccc3)s2)cc1 | -8.6%
23 | CC(C)CNC(=O)c1coc(=O)c(Br)c1 | -7.45%
24 | CCc1ccc(NC(=O)CSc2nnc(-c3ccco3)o2)cc1 | -8.55%
25 | C[C@H](CO)N1C[C@H](C)[C@@H](CN(C)C(=O)c2cccc(F)c2)Oc2ncc(-c3ccccc3)cc2C1=O | -7.25%
26 | C[C@@H](O)C#Cc1ccc2c(c1)O[C@@H](CN(C)C)[C@@H](C)CN([C@@H](C)CO)S2(=O)=O | 1.66%
27 | COCC(=O)Nc1ccc2c(c1)C(=O)N(C)[C@@H]1CC[C@@H](CC(=O)NCc3ccccc3Cl)O[C@@H]1CO2 | -6.21% [at 23.5 µM]
28 | CCC(C)(C)NC(=O)C(OC(=O)c1ccco1)c1ccccc1OC (configuration not stated) | -3.54%
29 | CN(C)c1ccc(-c2ccnc3c2CC(C)(C(=O)NCC2CC2)O3)cc1 (configuration not stated) | -1%
30 | Cc1cccc(NC(=O)c2ccc(S(=O)(=O)N3CCCCC3)cc2)n1 | -1.35%
31 | Cn1cnc(S(=O)(=O)N2CCN(c3ccccc3)CC2)c1 | -0.126%
32 | Cc1cccc(NC(=O)Nc2ccc(S(=O)(=O)Nc3onc(C)c3C)cc2)c1 | -6.98%
33 | COC(=O)C[C@@H]1CC[C@H]2[C@H](COc3ccc(NC(=O)Cc4cccs4)cc3C(=O)N2C)O1 | 1.35% [at 23.5 µM]
34 | C[C@H]1CN([C@@H](C)CO)C(=O)c2cc(NC(=O)CCCN(C)C)ccc2O[C@@H]1CN(C)Cc1ccc(-c2ccccc2)cc1 | -0.529%
35 | Nc1c(C(=O)NCc2ccco2)nnn1Cc1ccccc1 | -6.95%
36 | Fc1cnc(N2CCN(c3ccccc3)CC2)nc1N1CCN(c2ccccc2)CC1 | 9.88%
37 | C[C@H](CO)N1C[C@H](C)[C@@H](CN(C)Cc2ccc(-c3ccccc3)cc2)Oc2ccc(NC(=O)CCCN(C)C)cc2C1=O | -1.63%
